From publication doi:10.1101/2023.07.10.548322 come the findings set out here.

The target in the assay is alpha-synuclein (aSyn) WT (human, UniProt P37840 1-140). Nature of the assay: RNA Bind-n-Seq. The note with it: ssRNA.
GGGAUGUGUGGG gave a binding signal of 60.2 enrichment score. On to GGGGGGAUUGGG, for which the binding signal came to 57.4 enrichment score.

Take UAGGGGUUGUGG: the binding signal was 43.8 enrichment score. Under GGGGUGGUGUUG stands 46.4 enrichment score; under AGGGUGGCGGUG, 49.1 enrichment score; under GUGGGGGUGGAU, 60.2 enrichment score. Under UGGGGGAUGGAG stands 41.1 enrichment score.

For GGGUGGGCGGAU, the binding signal stood at 43.8 enrichment score. The value for AGUGGCGGAGGG was 43.8 enrichment score; that for GGAGGCAGUGGG was 41.1 enrichment score. The value for UGGGGGAUGAGG was 46.4 enrichment score. The value for GAGGUUGGCGGG was 43.8 enrichment score; that for GGGGGGGGGGUG was 49.1 enrichment score; that for GUGGGGGGGCAU was 43.8 enrichment score.

In turn, GGGGGAUGUGGU gave a binding signal of 46.4 enrichment score.

UGGGGGGAGAAG: the binding signal worked out at 41.1 enrichment score.

Sequence GGCAGGCUGUGG had a binding signal of 41.1 enrichment score. Sequence AGGGGAGCUGGG returned a binding signal of 41.1 enrichment score. GGUGGUUUGUGG had a binding signal of 43.8 enrichment score.

In the case of GCGGGAGGGCGG, the binding signal came to 49.1 enrichment score. The value for GGGAAGGUUGUG was 43.8 enrichment score; that for GGAAUGGGGUGG was 43.8 enrichment score; that for GGGUGGGUUUGG was 43.8 enrichment score. Consider GGUGGAUGAGGG, for which the binding signal was determined as 41.1 enrichment score. Under GGGGAGUGGAUG stands 49.1 enrichment score; under GGGUGUUGGUUG, 43.8 enrichment score. As to GGAGGUGGUGCG, the binding signal amounted to 41.1 enrichment score. Under GAGGCGGGAGGG stands 43.8 enrichment score. Sequence GGCGAAGGGAGG returned a binding signal of 49.1 enrichment score. On to UGGCGGGGUGGA, for which the binding signal worked out at 46.4 enrichment score. Under GCGGGGUUAGGG stands 49.1 enrichment score. Under GAGGGGCUGGCG stands 41.1 enrichment score; under GAGUGGGUGGGA, 43.8 enrichment score; under GGGGGGCUGAGG, 43.8 enrichment score.
